The text below walks through data of PubChem BioAssay AID2685 (National Center for Advancing Translational Sciences (NCATS), 2010).

About 2,100 (0.66%) of roughly 320,000 compounds were called active. Not shown: some 53% with an inconclusive outcome. Calls come from the whole dose curve; as a rule, active = well fitted inhibition curve with a large enough effect in the signal ratio, with a control signal flat (not every such curve was filed as active); inconclusive = small, poorly fitted or top-dose-only effect, or effect the other way, or a change in a side signal; inactive = flat fitted curve, though single readings scatter; the % refers to the signal ratio. The entries come from a sample that favours actives as a whole.
Potency is the fitted concentration of half-maximal effect.

The test in a line: qHTS Assay for Lipid Storage Modulators in Drosophila S3 Cells.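 For cell number change: cells counted by Cell Tracker Red CMTPX staining in the red channel.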 For lipid storage change, negative = inhibition: % is set by controls: 0 for no effect and ±100 for the full control effect. To be noted: BODIPY lipid droplet fluorescence, 18-24 h, cells fed with added oleic acid; cell number change: measured here: cell count max response; series mostly up to 46.1 µM; lipid storage change, negative = inhibition: at the top concentration. The procedure, abridged:
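Drosophila S3 cells loaded with oleic acid (400 uM, as added) and compounds at several concentrations; lipid droplets imaged by 488-nm laser-scanning cytometry, 500–530 nm intensity and object ratio to cell channel. Percent activity normalized to 20 uM Triacsin C.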
(qHTS replaces the single test concentration by a dilution series.)
As for `CC1CCCN(S(=O)(=O)c2ccc(NC(=O)CNC3CCCC3)cc2)C1` (stereo unspecified), the call was inactive and the cell number change was determined as -7.89%.
Consider `O=C(c1c(F)cccc1F)N1CCCC1`, for which the “lipid storage change, negative = inhibition” value was 0.776% (inactive) and the cell number change is 7.6%.
The like results for `O=C1CCCc2c1cc(C(=O)NCc1ccco1)c(=O)n2-c1ccccc1` were, in that order, 12.5% (inactive) and 1.19%.
Turning to `COc1ccc(OC)c(NC2c3ncccc3C(=O)N2Cc2ccco2)c1` (stereo unspecified), the “lipid storage change, negative = inhibition” value was 7.69% (inactive).
As for `COc1ccc(N2C(=S)NC3CS(=O)(=O)CC32)cc1` (stereo unspecified), the “lipid storage change, negative = inhibition” value is 4.54% (inactive) and the cell number change is 0.125%.
The like results for `COC(=O)c1ccc(NC(=S)NCc2ccco2)cc1` were, in that order, -4.68% [at 9.22 µM] (inactive) and -29.4%.
The like results for `Cc1ccccc1/C=N/n1c(COc2ccccc2)n[nH]c1=S` were, in that order, 13.7% (inactive) and 4.96%.
For `COc1ccc2c(c1)CCC(C)N2C(=O)C(=O)c1c[nH]c2ccccc12` (stereo unspecified), the compound was classed as inactive.
Consider `CCOC(=O)CNC(=O)CSc1nc(Cc2cccs2)nc2ccccc12`, for which the “lipid storage change, negative = inhibition” value is -32.5% (inactive) and the cell number change worked out at -11.5%.
As for `CCOC(=O)NCc1ccc2[nH]c(C)cc2c1`, the call was inactive and the cell number change is 16.1%.
Turning to `CC(=O)NCCn1c(SCC#N)nc2ccccc2c1=O`, the “lipid storage change, negative = inhibition” value was 23.8% (inactive) and the cell number change was 8.06%.
For `CCc1ccccc1Nc1nn2c(=O)c3ccc(C(=O)NCc4cccs4)cc3nc2s1`, the “lipid storage change, negative = inhibition” value was -18.5% (inactive) and the cell number change came out at -9.06%.
As for `CCOC(=O)c1cc(C)n(-c2ccccc2)c1C`, the “lipid storage change, negative = inhibition” value is 3.49% (inactive).
As for `Cn1c(=O)c2c(nc(NCc3ccco3)n2CCc2ccccc2)n(C)c1=O`, the Potency is 11.6 µM (active) and the cell number change was -22.9%.
With `COc1ccc(CCNC(=O)c2ccc3c(c2)NC(=O)C(CSCc2cc(C)ccc2C)N3)cc1OC` (stereo unspecified), the Potency is 23.1 µM (active) and the cell number change was 3.36%.
As to `CC(=O)/C(=N/Nc1ccc(Br)cc1)Sc1cccc2cccnc12`, the “lipid storage change, negative = inhibition” value was -13% (inactive) and the cell number change was -2.71%.
The like results for `COc1ccccc1NC(=O)Nc1c(C)nn(C)c1C` were, in that order, 4.48% (inactive) and 22.1%.
`CC(NC(=O)CN1CCN(c2ccc(Cl)cc2)CC1)c1ccccc1` (stereo unspecified): the “lipid storage change, negative = inhibition” value was -3.9% (inactive) and the cell number change was -1.82%.
As to `COc1ccc2[nH]cc(CCNC(=O)C3CCCCC3)c2c1`, the “lipid storage change, negative = inhibition” value is -9.93% (inactive) and the cell number change was found to be -11.3%.
With `CCOc1ccc(CCNC(=O)c2nnc(Cc3ccc(F)cc3)o2)cc1OCC`, the outcome was inactive and the cell number change is -1.72%.
On to `CC(=O)NC12CC3CC(C1)CC(C(=O)Nc1nc4ccc(S(C)(=O)=O)cc4s1)(C3)C2`, for which the “lipid storage change, negative = inhibition” value was 4.01% (inactive) and the cell number change was determined as -1.02%.
On to `CC(C)(C)OC(=O)NCCCC[C@H](NC(=O)c1[nH]cnc1C(=O)Nc1ccc(CNC(=O)OC(C)(C)C)cc1)C(=O)OC(C)(C)C`, for which the result was inactive.
For `COc1ccc2nc(NNC(=O)c3cc(=O)c4ccccc4o3)sc2c1`, the Potency is 5.17 µM (active) and the cell number change was 1.29%.
On to `CCOc1c(N2CC(C)OC(C)C2)c(=O)c1=O` (stereo unspecified), for which the “lipid storage change, negative = inhibition” value is -2.8% (inactive) and the cell number change was -16.5%.
Consider `CN(C)CC(=O)Nc1ccc2cn[nH]c2c1`, for which the “lipid storage change, negative = inhibition” value is 0.452% (inactive) and the cell number change was -1.8%.
The matching figures for `CCN1CCCC1CNC(=O)C(=O)NC` (stereo unspecified): -3.62% (inactive) and 1.27%.
`CCOC(=O)c1c(C)nc2c3ccccc3ccn12`: the compound was classed as inactive and the cell number change worked out at -20.3%.
For `O=C(Cn1cnc2ccccc2c1=O)NCCC(=O)Nc1ccccc1C(F)(F)F`, the Potency was 0.0651 µM (active) and the cell number change is -3.75%.
On to `Cc1csc(NC(=O)c2ccccc2)n1`, for which the “lipid storage change, negative = inhibition” value was 17.8% (inactive) and the cell number change came out at 23.7%.
`CC(C(=O)N1CCc2ccccc2C1)N(c1ccccc1)S(C)(=O)=O` (stereo unspecified): the Potency was 2.06 µM (active) and the cell number change is -18%.
Regarding `COc1ccc(OC)c(S(=O)(=O)N2CCN(c3ccccn3)CC2)c1`, the “lipid storage change, negative = inhibition” value is -23.4% (inactive) and the cell number change was determined as -24%.
Take `CCCC(O)(CCC)C(=O)NN(C(=O)OC)c1ccccc1`: the “lipid storage change, negative = inhibition” value was 7.85% (inactive) and the cell number change was 12.3%.
As to `COc1ccc(NC(=O)CSc2nc3scc(C)c3c(=O)[nH]2)cc1`, the “lipid storage change, negative = inhibition” value was 19.3% (inactive) and the cell number change was 11.6%.
On to `CC(=O)N1N=C(c2ccc(Cl)cc2)CC1c1ccco1` (stereo unspecified), for which the “lipid storage change, negative = inhibition” value is 26.9% (inactive) and the cell number change came out at 10.2%.
The matching figures for `CS(=O)(=O)NN1C(=O)c2ccccc2NC1c1c[nH]c2ccccc12` (stereo unspecified): -2.09% (inactive) and 15.5%.
The matching figures for `CC(NC(=O)CN1c2cccc3cccc(c23)S1(=O)=O)c1ccc(S(N)(=O)=O)cc1` (stereo unspecified): 24.5% (inactive) and 20.8%.
The matching figures for `CC[C@H](C)[C@H](NC(N)=O)C(=O)Nc1ccc(S(=O)(=O)NC(C)C)cc1`: -0.365% (inactive) and 3.97%.
Regarding `Cc1cccc(-n2cc(-c3ccccc3)c3c(N4CCOCC4)ncnc32)c1`, the “lipid storage change, negative = inhibition” value was 8.58% (inactive) and the cell number change is 18.2%.
In the case of `O=C(Nc1ncccn1)c1ccc([N+](=O)[O-])o1`, the “lipid storage change, negative = inhibition” value was -14.6% (inactive) and the cell number change was -11.9%.
`O=C(CSc1ccc2nnc(-c3cccnc3)n2n1)Nc1ccccc1`: the Potency is 0.411 µM (active) and the cell number change came to 8.38%.
Regarding `CCOc1ccc(Cn2nnc(C(=O)NCCc3ccccc3)c2N)cc1`, the “lipid storage change, negative = inhibition” value is -7.29% (inactive) and the cell number change came to -4.24%.
The like results for `Cc1ccc2[nH]c(=O)c(CN(CCCN(C)C)C(=S)NCCc3ccccc3)cc2c1` were, in that order, -2.53% (inactive) and -4.82%.
The like results for `Cc1ccc(NC(=O)c2ccccc2NS(=O)(=O)c2ccc(Cl)s2)cc1S(=O)(=O)N1CCOCC1` were, in that order, 9.85% (inactive) and 11.6%.
The like results for `O=C(CN1CCN(S(=O)(=O)c2ccccc2)CC1)Nc1ccnn1C1CCCC1` were, in that order, -14.9% (inactive) and -2.45%.
For the compound `C[C@@H]1CC[C@H](O)/C=C/C(=O)O[C@H](C)CC[C@H](O)/C=C/C(=O)O1`, the Potency is 5.8 µM (active) and the cell number change was -1.52%.
